# Most compounds without a hit are left out; they make up all but 2.4% or so of the library.
# D2 ag-1 = D2 dopamine receptor (human) agonism; P14416; HEK293 T-REx D2 cells, calcium flux agonist mode; activation, % at 2 µM; 340,000 compounds, 0.53% hits;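 active = activation over 3 SD above normal in the single-dose calcium agonist read, cut at about 30% in these data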; note: 0% is about no effect
# Target sequence (P14416 whole entry, looked up): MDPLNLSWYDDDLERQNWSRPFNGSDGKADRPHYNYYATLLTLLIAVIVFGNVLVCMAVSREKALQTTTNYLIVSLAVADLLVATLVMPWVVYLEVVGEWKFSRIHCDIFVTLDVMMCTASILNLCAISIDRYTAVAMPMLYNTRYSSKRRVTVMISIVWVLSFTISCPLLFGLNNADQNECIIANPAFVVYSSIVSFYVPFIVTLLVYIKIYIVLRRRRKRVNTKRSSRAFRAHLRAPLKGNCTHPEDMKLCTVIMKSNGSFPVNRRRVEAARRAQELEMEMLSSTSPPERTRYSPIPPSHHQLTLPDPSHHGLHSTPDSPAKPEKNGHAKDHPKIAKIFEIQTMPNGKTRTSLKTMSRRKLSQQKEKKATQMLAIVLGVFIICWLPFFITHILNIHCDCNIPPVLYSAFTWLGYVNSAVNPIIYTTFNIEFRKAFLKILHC
#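 In this primary screen, compounds producing a positive calcium signal within 180 s of addition to tetracycline-induced, force-coupled HEK293 Trex D2 cells are flagged; cells are dye-loaded with a no-wash calcium kit beforehand.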
# D2 PAM-1 = positive allosteric modulators of human D2 dopamine receptor | P14416 | HEK293 T-REx D2, calcium flux, EC20 dopamine potentiation | potentiation, % at 10 µM | 340,000 compounds, 0.34% hits;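 active = potentiation over 3 SD above the plate norm, cut at about 30% in these data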; note: 0% is about no effect
#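 Primary screen. Calcium kinetics in induced HEK293 T-REx D2 cells: compound pre-addition 180 s, EC20 dopamine, 180 s more.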
# D2 PAM-2 = potentiates the human D2 dopamine receptor allosterically; P14416; DiscoveRx D2 beta-arrestin cells, luminescence, 90 min; 100% = 57 uM dopamine signal; potentiation, % (no concentration beside the values); 360,000 compounds, 0.23% hits; AID 624464; in the data active = potentiation above about 50%; inconclusive = mostly about 30% to 49%
#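 D2 cells co-treated with compound plus 50 nM dopamine (EC20) for 90 min at 37 deg C to detect potentiation. Beta-arrestin recruitment was read as enzyme-fragment luminescence after 1 h at ambient temperature. Full response was set by 57 uM dopamine.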
# D2 ag-2 = activates the human D2 dopamine receptor; P14416; DiscoveRx PathHunter D2 beta-arrestin, luminescence, 90 min; 100% = 57 uM dopamine signal; activation, % (no concentration beside the values); 360,000 compounds, 0.084% hits; AID 624465; in the data active = activation above about 40%; inconclusive = between about 15% and that limit
#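 Agonist mode: compounds alone added to overnight-plated D2 PathHunter cells for 90 min at 37 C, with 57 uM final dopamine (EC100) defining full response. Beta-arrestin recruitment detected by chemiluminescent reagent, read after 1 h at ambient temperature.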
# D2 antag = antagonists of human D2 dopamine receptor; P14416; HEK293 TREx D2 cells, calcium flux, dopamine EC80; inhibition, % at 10 µM; 340,000 compounds, 2% hits; AID 485344; in the data active = inhibition above about 30%; inactive = below that, where a call was filed; note: 0% is about no effect
#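 Tetracycline-induced HEK293 T-REx cells expressing D2 force-coupled to calcium signalling were dye-loaded, exposed to compound for 180 s, then challenged with an EC80 of dopamine; calcium flux was followed kinetically for a further 180 s.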
# Numbers without * were called inactive; ? = inconclusive; . = no result given.
SMILES,D2 ag-1,D2 PAM-1,D2 PAM-2,D2 ag-2,D2 antag
CC(=O)N1CCN(C(C)=O)C1c1ccccc1,0,3,-1,-3,-12
CCCCN(CC)CCNC(=O)c1c(C)oc2ncnc(N3CCOCC3)c12,.,-1,.,.,.
Cc1cc(Cl)ccc1OCC(O)CN1C(C)CCCC1C (stereo not given),0,0,.,.,31*
CCn1cc([N+](=O)[O-])c(C(=O)Nc2ccc3c(c2)OCCO3)n1,1,-13,10,4,69*
CN(C)c1ccc(NC(=O)Cn2cc(S(=O)(=O)Cc3ccccc3Cl)c3ccccc32)cc1,0,-15,.,.,.
O=c1cc(-c2ccccc2Cl)oc2ccc([N+](=O)[O-])c(O)c12,-1,-8,-11,0,-21
CC(C)CCn1c(O)c(N=NC(=O)c2ccco2)c2ccccc21,3,-2,-7,-3,31*
O=C1c2cccc(O)c2C(=O)c2c(O)cc(CO)cc21,.,.,89*,14,.
CCOc1ccccc1CNS(=O)(=O)c1ccc(-c2coc(C)n2)cc1,0,1,.,.,.
CCN(CC)CCNC(=O)c1ccc(Sc2ccc(Cl)cc2)c(NC(C)=O)c1,0,-31,-18,-6,36*
O=C(Cc1cnn(-c2ccccc2)c1)c1ccc(O)c(O)c1O,0,7,110*,?,-2
CCOc1ccc(NC(=O)C2CC(=O)OC2c2ccccc2)cc1 (stereo not given),0,1,-5,10,-10
COc1ccc(S(=O)(=O)Nc2ccc(S(=O)(=O)Nc3nccs3)cc2)cc1,0,-1,1,-2,50*
O=C(N/N=C/c1ccc(O)cc1)c1csc2ccccc12,0,4,-5,1,32*
Cc1c(Cl)c([N+](=O)[O-])nn1CC(=O)NC1CCCCC1,0,-6,-9,-4,11
c1ccc(-c2cc3n(c2)CCc2ccccc2-3)cc1,1,-4,5,1,33*
CCC(=O)N1CCc2cc(S(=O)(=O)NC(CC(C)C)C(=O)Nc3cc(C)ccc3OC)ccc21 (stereo not given),0,-3,.,.,.
COC(=O)c1ccccc1NS(=O)(=O)c1ccc(F)cc1,0,44*,-10,-4,32*
CC(C)(C)N(Cc1ccccc1)C(=O)COC(=O)C1CCN(c2ccc(C(F)(F)F)cn2)CC1,0,59*,-15,-6,-17
COc1ccc(O)c(N)c1,1,43*,.,.,-19

# Screening results deposited in PubChem BioAssay by National Center for Advancing Translational Sciences (NCATS).
